mHTT-CaM PPI inh = mutant huntingtin-calmodulin interaction inhibitors – biochemical, AlphaScreen, primary screen; P42858; AlphaScreen His-mHTT/GST-CaM binding, luminescence; inhibition, % at 15 µM; hit rate 3.6% among 190,000;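 note: 0% = both proteins with DMSO and 100% = one protein alone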
Pf apPOL inh = Pf-apPOL inhibitors, biochemical, fluorescence; Recombinant Pf-apPOL, molecular beacon fluorescence, 1.5 h; AID 1794808, 2022; Plasmodium falciparum apicoplast DNA polymerase (apPOL); inhibition, % at 10 µM; hit rate 0.25% among 210,000
* hit, by the source's call; x = no result given. This excerpt belongs to a sample that is enriched for hits. Cut-off read from the data, not from the text of the source: active = inhibition above about 50%; inactive = the rest.

SMILES | mHTT-CaM PPI inh | Pf apPOL inh
Cc1cc(NC(=O)CSc2nc3n[nH]c(C)c3c(=N)n2-c2ccc(Cl)c(C)c2)no1 | 48.0 | 1.3
COc1ccc(-n2ccn3cc(-c4cc(C)ccc4C)nc3c2=O)cc1 | -3.4 | -10.8
FC(F)(F)c1ccc2nc(SCc3nc(-c4ccc(Cl)cc4)no3)[nH]c2c1 | x | -11.6
Cc1ccc(/C=C2\C(=O)Nc3ccc(Br)cc32)o1 | 75.0* | 0.5
CC(C)(C)c1ccc(C2=NC(=O)C(CC(=O)O)S2)cc1 (centres undefined) | x | 38.5
N#Cc1ccc(C(=O)NC2CC(O)C(CO)C2)cc1 (centres undefined) | 2.0 | 1.1
COc1ccccc1NC1=CC(=NS(=O)(=O)c2ccc(Cl)cc2)c2ccccc2C1=O | 94.0* | 4.1
O=[N+]([O-])C1=C(Nc2ccc(Br)cc2)CS(=O)(=O)C1 | 4.9 | 0.0
CC(=O)C1=C(C)NC(SCC(=O)c2ccc(C)cc2)=C(C#N)C1c1ccco1 (centres undefined) | -11.8 | -3.0
O=C(c1ccc2c(c1)C1C=CCC1C(c1ccc([N+](=O)[O-])cc1)N2)N1CCCC1 (centres undefined) | 48.1 | -16.8
COc1ccc(NS(=O)(=O)c2ccc(NS(=O)(=O)c3ccccc3[N+](=O)[O-])cc2)nn1 | 3.0 | -6.0
CN1CCCN(Cc2ccc(Br)cc2)CC1 | 0.1 | 74.7*
O=[N+]([O-])c1ccc2cc(Br)c3ccccc3c2c1 | x | 1.7
Cc1ccc(S(=O)(=O)N2CCC(=O)N(CCOCc3cccc(C(F)(F)F)c3)CC2)cc1 | 7.4 | -1.4
Cc1ccnc(NS(=O)(=O)c2ccc(NC(=O)CSc3nc(C)cc(=O)[nH]3)cc2)n1 | -3.0 | -1.7
CCn1c(C(=O)NCc2ccccc2F)cc2sc(C)cc21 | 29.9 | -4.0
CC1CCN(CC2CCN(S(=O)(=O)c3cccc(C(F)(F)F)c3)CC2)CC1 | -16.9 | 0.3
COc1ccccc1C(NC(=O)C1CCCCC1)c1cc([N+](=O)[O-])c2cccnc2c1O (centres undefined) | 54.0* | -5.0
COc1ccc2[nH]cc(CCN3CC(C(=O)Nc4nc5ccc(C)cc5s4)CC3=O)c2c1 (centres undefined) | 55.6* | -2.0
Cc1cccc(Nc2nc(C)c(C(=O)N3CCN(c4ccccc4)CC3)s2)n1 | 48.3 | -3.7
COc1ccc(NC(=O)C2CN(S(=O)(=O)C3CC3)CC23CCCCC3)cc1 (centres undefined) | 57.9* | 9.3
COc1ccc(-n2c(C)c3c(C)nnc(C)c3c2C)cc1OC | 5.1 | 2.9
CN(CC(=O)Nc1ccc(Cl)cc1)S(=O)(=O)c1ccc2[nH]c3c(c2c1)CCCC3 | 65.8* | 0.9
CC(C)(C1=CC(=O)c2ccccc2C1=O)C1OCC2(CO1)CC1C=CC2C1 (centres undefined) | 53.1* | x
CC1=C(C(=O)Nc2ccccn2)C(c2ccc(OCc3ccccc3)cc2)n2nnnc2N1 (centres undefined) | 46.0 | 6.3
SMILES | mHTT-CaM PPI inh | Pf apPOL inh
CC1=C(C#N)C(=O)N(CCO)C(=O)/C1=C/c1ccc(-c2ccc3c(c2)COC3=O)o1 | 60.0* | -3.5
COCCn1cnc2sc(C(=O)Nc3cccc(C(F)(F)F)c3)c(C)c2c1=O | 19.0 | -3.1
O=C(CN(c1cccc(C(F)(F)F)c1)S(=O)(=O)c1ccccc1)Nc1ccc(Cl)cc1 | 88.0* | -0.4
Cc1ccc(C(=O)N(Cc2ccco2)C2CCS(=O)(=O)C2)cc1 (centres undefined) | -1.7 | -2.6
CC(=O)N1CCc2cn(CC(C)C)c3cccc(c23)C1 | 43.7 | -2.4
CC(C)=CCc1c(O)cc(O)c2c1OC(c1ccccc1)CC2=O (centres undefined) | 51.0* | -2.0
O=C(Cn1nnc(-c2ccccc2)n1)Nc1cccc([N+](=O)[O-])c1 | 7.0 | -3.4
O=C1CSC(c2ccco2)N1Cc1ccccc1 (centres undefined) | -2.0 | -0.9
Oc1ccccc1C=NNc1nc2c(Cl)cc(Cl)cc2s1 | x | 0.5
CCOc1ccc(N2CCN(CC(=O)NC(C)c3ccccc3)C2=O)cc1 (centres undefined) | -12.2 | 0.5
COc1ccc2c(c1)CN(c1ccc(Cl)cc1)CO2 | 51.0* | -8.1
CCC(=O)NCc1nc2c(n1CC)CN(C(=O)c1ccc(Br)cc1)CC2 | 2.1 | -4.6
CC(Oc1ccccc1Br)C(=O)NN (centres undefined) | 0.4 | -0.6
CCCCC[C@@H](C)N1C[C@@H](COCc2ccccc2)Oc2cc(N3CC[C@@H](O)C3)ccc2S1(=O)=O | 99.2* | -2.1
O=C(NCC(F)(F)F)C(=O)NCC1(O)CCCC1 | -15.0 | -2.7
O=C(c1ccnc(-c2cccs2)c1)N1CCCCCC1 | -3.7 | -8.0
CC1=NN(c2ccccc2)C(=O)/C1=C/N1CCCCC1 | 2.0 | -1.5
CN(C)C(=O)c1ccc(-c2ccnc(N3CCCCC3)n2)cc1 | -1.4 | -4.0
CC(=O)NCc1csc(C2CCN(C(=O)c3ccc(F)cc3)CC2)n1 | -7.5 | -3.3
Nc1ccnc(=O)[nH]1 | x | 105.3*
